# Several values for one entry are separate records, joined by “and”; a condition that tells them apart may be missing. Identical values can stand only once. Records with an inconclusive call do not appear. Unmarked numbers belong to inactive results. Activity calls are given as the source filed them. Calls come from the whole dose curve; as a rule, active = well fitted inhibition curve with a large enough effect in the repeat runs; inconclusive = weak or mixed curves; inactive = flat fitted curve, though single readings scatter.
# Molecular target: Cytochrome P450 2D6 (Homo sapiens) (UniProt P10635)
# Assay: Cytochrome P450 family 2 subfamily D member 6 (CYP2D6) small molecule antagonists: luciferase biochemical (cell-free) qHTS assay (AID 1645840); note: nearly all actives have a fitted effect of over 55% in size
# Conditions: P450-Glo CYP2D6 enzyme, luciferin luminescence, 1 h; series mostly up to 57.4 µM; activity change, negative = inhibition: at the top concentration
# Description: National Center for Advancing Translational Sciences [NCATS] Assay Overview: Cytochrome P450 (CYP) enzymes are membrane-bound hemeproteins that play a key role in metabolism of drugs and xenobiotics. Assaying the effect of chemicals on CYP isozymes is useful to minimize the adverse drug reactions and toxicities in drug development process. Chemical compounds were tested for their effect on CYP enzyme activities by using P450-Glo (TM) screening systems (Promega Corporation, Madison, WI). These systems provide a luminescent method containing proluciferin substrates and are converted to luciferin products by CYP isozymes. The luciferin products formed are detected with a luciferin detection reagent, and the amount of light produced is proportional to CYP activity. P450-Glo (TM) CYP2D6 screening system (Catalog. No. V9890) was used to detect the compounds that interfere in CYP2D6 activity.
# Assay Protocol Summary: Two ul of enzyme-substrate mix was dispensed into medium binding white/solid 1536-well plates (Greiner Bio-One North America Inc., Monroe, NC) using a Flying Reagent Dispenser (FRD, Aurora Discovery, San Diego, CA). […] The assay plates were incubated at room temperature for 10 min. Then 2 ul of NADPH regeneration solution was added to each well of the assay plates using an FRD and incubated at room temperature for 1 h. The reaction was stopped by adding 4 ul of detection reagent using an FRD and after 20 min incubation at room temperature, the luminescence signal was measured using a ViewLux plate reader (Perkin Elmer, Shelton, CT). Data were expressed as relative luminescence units.
# % is set by controls: 0 for no effect and ±100 for the full control effect; potency is the fitted concentration of half-maximal effect.
# Chain of Cytochrome P450 2D6 (Homo sapiens) (P10635 whole entry, looked up): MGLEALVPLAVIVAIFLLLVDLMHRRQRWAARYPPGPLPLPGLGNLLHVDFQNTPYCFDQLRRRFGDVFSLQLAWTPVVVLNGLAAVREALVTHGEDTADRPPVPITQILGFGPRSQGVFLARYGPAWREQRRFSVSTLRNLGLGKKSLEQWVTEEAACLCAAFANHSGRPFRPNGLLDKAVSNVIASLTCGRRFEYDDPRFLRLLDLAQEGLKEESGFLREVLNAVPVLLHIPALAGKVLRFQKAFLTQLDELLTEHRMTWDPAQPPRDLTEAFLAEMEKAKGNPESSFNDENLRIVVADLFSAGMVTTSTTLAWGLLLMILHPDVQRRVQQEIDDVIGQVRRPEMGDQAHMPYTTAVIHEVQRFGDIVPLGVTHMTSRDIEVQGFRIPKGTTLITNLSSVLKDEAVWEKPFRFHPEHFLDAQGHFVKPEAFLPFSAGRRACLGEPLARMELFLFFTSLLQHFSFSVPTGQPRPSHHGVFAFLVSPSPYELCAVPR
Structure (SMILES),"activity change, negative = inhibition",Potency
C[C@@H](O)[C@H](N)C(=O)O,5.39% [at 23.9 µM],
C[C@@H]1CC[C@@]2(OC1)O[C@H]1C[C@H]3[C@@H]4CC[C@H]5C[C@@H](O)CC[C@]5(C)[C@H]4CC(=O)[C@]3(C)[C@H]1[C@@H]2C,8.49% [at 4.83 µM],
NC(=O)N/N=C/c1ccc([N+](=O)[O-])o1,,13.4 µM (active)
C[C@@H]1CN(c2c(F)c(F)c3c(=O)c(C(=O)O)cn(C4CC4)c3c2F)C[C@H](C)N1,2.31% [at 23.9 µM],
O=C1O[C@H](CO)[C@@H](O)[C@H](O)[C@H]1O,11.1%,
CN(C)CCN(Cc1ccccc1)c1ccccn1,,0.174 µM (active)
O=C(CCCN1CCN(c2ccccn2)CC1)c1ccc(F)cc1,,15.5 µM (active)
C[C@](N)(Cc1ccc(O)cc1)C(=O)O,8.94% [at 4.83 µM],
CC/C=C(\C(=O)N[C@@H]1C(=O)N2C(C(=O)OCOC(=O)C(C)(C)C)=C(COC(N)=O)CS[C@H]12)c1csc(N)n1,,inactive
CC1(C)Oc2ccc(C#N)cc2[C@@H](N2CCCC2=O)[C@@H]1O,0.624%,
O=c1cc(CO)occ1O,-2.02%,
OC[C@H]1O[C@@H](O[C@@H]2[C@@H](CO)O[C@](O)(CO)[C@H]2O)[C@H](O)[C@@H](O)[C@H]1O,20.4%,
COc1ccccc1O,7.01% [at 115 µM],
Oc1cn2c(n1)Nc1ccc(Cl)c(Cl)c1C2,3.28% [at 23.9 µM],
CCCCc1ncc(/C=C(\Cc2cccs2)C(=O)O)n1Cc1ccc(C(=O)O)cc1,-26%,
COc1cc(C(=O)N2CCOCC2)cc(OC)c1OC,0.791%,
CS(=O)(=O)c1ccc([C@@H](O)[C@@H](CF)NC(=O)C(Cl)Cl)cc1,-18.9%,
CCOC(CN1CCN(CC(C)C(=O)c2ccccc2)CC1)c1ccccc1 (stereo not given),,0.0952 µM (active)
NC1CCN(c2cccc(Cl)n2)CC1,,1.55 µM (active)
CC1(C)OC(=O)NC1=O,6.14%,

Structure (SMILES),"activity change, negative = inhibition",Potency
CN(C)CCC=C1c2ccccc2CCc2ccccc21,,5.49 µM (active) and 9.52 µM (active)
NC(=O)NC(=O)Cc1ccccc1,7.55%,
C=CCn1c(=O)n([C@@H]2O[C@H](CO)[C@@H](O)[C@H]2O)c2nc(N)[nH]c(=O)c21,-2.29%,
COc1ccc(S(=O)(=O)Nc2nnc(CC(C)C)s2)cc1,8.71%,
CC(=O)O[C@@]12CO[C@@H]1C[C@H](O)[C@@]1(C)C(=O)[C@H](O)C3=C(C)[C@@H](OC(=O)[C@H](O)[C@@H](NC(=O)OC(C)(C)C)c4ccccc4)C[C@@](O)([C@@H](OC(=O)c4ccccc4)[C@H]21)C3(C)C,-6.51%,
CN1CCCCC1CCN1c2ccccc2Sc2ccc(S(C)=O)cc21 (stereo not given),,0.0219 µM (active)
Nc1ccc(S(=O)(=O)Nc2ccccc2)cc1,-1.66%,
Cc1cc2c(cc1S(N)(=O)=O)S(=O)(=O)CCC2,18.8%,
O=C1OC(OC(=O)c2cccnc2Nc2cccc(C(F)(F)F)c2)c2ccccc21 (stereo not given),-16.4%,
CCN(CC)CCSC(=O)C(c1ccccc1)c1ccccc1,,5.49 µM (active)
CCN(CC)CCCC(C)Nc1c2ccc(Cl)cc2nc2ccc(OC)cc12 (stereo not given),,0.0776 µM (active)
CN(C)CCCO[C@@H]1[C@H]2OC(C)(C)O[C@H]2O[C@@H]1C(O)CO (stereo not given in full),6.91%,
O=C(Oc1ccccc1C(=O)O)c1ccccc1O,11.5%,
O=C(O)Cc1sc(-c2ccccc2)nc1-c1ccc(Cl)cc1,1.49%,
N[C@@H](CSCCCO)C(=O)O,2.25% [at 23.9 µM],
NCC(=O)CCC(=O)O,0.484%,
CNC(=O)Oc1ccc2c(c1)[C@]1(C)CCN(C)[C@@H]1N2C,,0.977 µM (active)
C#CCN(C)Cc1ccccc1,-2.49%,
Cc1cc(C(C#N)c2ccc(Cl)cc2)c(Cl)cc1NC(=O)c1cc(I)cc(I)c1O (stereo not given),,11 µM (active)
CN1[C@@H]2CC[C@H]1CC(OC(=O)C(O)c1ccccc1)C2 (stereo not given in full),-15.9%,
